Hit rate of the full screen: of about 310,000 compounds, about 14,000 (4.5%) showed an effect of 50% or more. Effects have a minus sign here. For the sample, strong results were picked, then their nearest neighbours and some compounds at random.
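Further: peak tail current of the secondary pulse compared with the same well before compound.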

The target of this assay is human ether-à-go-go-related gene (hERG) potassium channel (human, UniProt Q12809). Kind of assay: primary screen, population patch clamp on CHO cells stably expressing hERG; higher = less effect of the substance.
Sequence of human ether-à-go-go-related gene (hERG) potassium channel (Q12809 whole entry, looked up): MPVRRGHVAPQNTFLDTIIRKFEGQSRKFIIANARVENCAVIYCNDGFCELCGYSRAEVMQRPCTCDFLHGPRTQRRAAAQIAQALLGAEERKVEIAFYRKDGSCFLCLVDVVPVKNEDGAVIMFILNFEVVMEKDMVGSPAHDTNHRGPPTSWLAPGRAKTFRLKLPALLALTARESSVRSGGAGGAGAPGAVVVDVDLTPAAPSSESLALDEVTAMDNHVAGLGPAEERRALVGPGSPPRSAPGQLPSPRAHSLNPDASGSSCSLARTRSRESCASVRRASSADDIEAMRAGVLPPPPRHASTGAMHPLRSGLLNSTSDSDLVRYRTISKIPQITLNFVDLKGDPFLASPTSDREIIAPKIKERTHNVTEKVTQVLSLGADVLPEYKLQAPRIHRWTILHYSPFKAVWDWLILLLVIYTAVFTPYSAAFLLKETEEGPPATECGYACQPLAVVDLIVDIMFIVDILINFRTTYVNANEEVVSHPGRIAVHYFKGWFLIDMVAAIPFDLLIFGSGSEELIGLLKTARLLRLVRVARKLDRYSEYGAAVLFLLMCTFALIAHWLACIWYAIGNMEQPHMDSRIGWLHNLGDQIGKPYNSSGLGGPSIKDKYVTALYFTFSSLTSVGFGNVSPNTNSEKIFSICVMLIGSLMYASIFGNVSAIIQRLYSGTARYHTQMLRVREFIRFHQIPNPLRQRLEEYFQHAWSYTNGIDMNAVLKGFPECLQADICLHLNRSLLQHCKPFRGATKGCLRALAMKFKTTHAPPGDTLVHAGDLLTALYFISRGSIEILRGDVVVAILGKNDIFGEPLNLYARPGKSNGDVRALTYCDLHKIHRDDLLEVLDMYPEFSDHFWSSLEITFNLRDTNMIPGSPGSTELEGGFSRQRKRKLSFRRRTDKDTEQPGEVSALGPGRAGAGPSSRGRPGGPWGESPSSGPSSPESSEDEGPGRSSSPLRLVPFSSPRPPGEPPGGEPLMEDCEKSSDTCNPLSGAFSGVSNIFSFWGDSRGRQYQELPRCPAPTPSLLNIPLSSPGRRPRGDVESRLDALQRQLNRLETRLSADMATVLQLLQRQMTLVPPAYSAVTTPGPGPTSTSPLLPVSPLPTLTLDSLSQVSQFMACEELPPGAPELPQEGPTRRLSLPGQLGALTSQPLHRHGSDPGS
On to `CC1(C)CC(CC(=O)NNc2nc(-c3ccccc3)cs2)C(=O)O1` (stereo not drawn), for which the “hERG current change (%, negative = inhibition) at 10uM” value is -2.28%.

Regarding `O=C(Nc1ccccn1)c1cc(-c2cccc(Cl)c2)nc2ccccc12`, the “hERG current change (%, negative = inhibition) at 10uM” value stood at 13.3%.

As to `C=CCNC(=O)/C(=C\c1ccc(OC)cc1)NC(=O)c1ccc([N+](=O)[O-])cc1`, the “hERG current change (%, negative = inhibition) at 10uM” value was -77.1%.

For the molecule `COc1ccc(CN2CCCC(C(=O)Nc3cccc(-n4cccn4)c3)C2)cc1` (stereo not drawn), the “hERG current change (%, negative = inhibition) at 10uM” value is reported as -58.9%.

As to `Cn1c(-c2ccc(F)cc2)cnc1NCc1ccccc1F.O=C(O)C(=O)O`, the “hERG current change (%, negative = inhibition) at 10uM” value was -27.3%.

For `Fc1ccc(C(c2nnnn2Cc2ccccc2)N2CCSCC2)cc1` (stereo not drawn), the “hERG current change (%, negative = inhibition) at 10uM” value was -2.85%.

With `CCN(CC)c1ccc(C(=O)N/N=C(\C)c2ccc(OC)c(OC)c2)cc1`, the “hERG current change (%, negative = inhibition) at 10uM” value is recorded as 3.53%.

Regarding `CN(CCOc1ccc(Cl)cc1)C(=O)C1CCN(C(=O)c2ccc(F)cc2)CC1`, the “hERG current change (%, negative = inhibition) at 10uM” value was -69.9%.

With `COc1cc(OC)cc(C(=O)OCCNC(=O)Cn2cnc3c2c(=O)n(C)c(=O)n3C)c1`, the “hERG current change (%, negative = inhibition) at 10uM” value is 0.82%.

As for `CCC(=O)c1ccc(N2CCN(C(=O)c3ccc(F)cc3)CC2)c(F)c1`, the “hERG current change (%, negative = inhibition) at 10uM” value was -60%.

Consider `CC(=O)c1ccccc1OCC(O)CN1CCN(c2ccccn2)CC1.Cl` (stereo not drawn), for which the “hERG current change (%, negative = inhibition) at 10uM” value is listed as -39%.

`Cc1ccccc1N1CC(C(=O)O)CC1=O` (stereo not drawn): the “hERG current change (%, negative = inhibition) at 10uM” value was 14.1%.

Take `CCOc1ccc(N2C(=O)CC(Sc3nc(-c4cccs4)cc(C(F)(F)F)c3C#N)C2=O)cc1` (stereo not drawn): the “hERG current change (%, negative = inhibition) at 10uM” value is 10.2%.

For `CSCCC(NC(=O)c1ccc(Cl)cc1Cl)C(=O)NNC(=O)c1ccncc1` (stereo not drawn), the “hERG current change (%, negative = inhibition) at 10uM” value was determined as -6.73%.

`Cc1ccc(C(=O)N/C(=C\c2ccco2)C(=O)N2CCOCC2)cc1C`: the “hERG current change (%, negative = inhibition) at 10uM” value is reported as 11%.

Regarding `O=C1N=NC2=C1c1c3ccccc3c(O)n1CC2`, the “hERG current change (%, negative = inhibition) at 10uM” value is given as 3.49%.

In the case of `O=C(Cc1ccc(Cl)cc1)N1CCN(C(=O)c2ccco2)CC1`, the “hERG current change (%, negative = inhibition) at 10uM” value is on record as -12.8%.

Regarding `COc1cc(CNC(C)C23CC4CC(CC(C4)C2)C3)ccc1OCC(=O)NC(C)(C)C.Cl` (stereo not drawn), the “hERG current change (%, negative = inhibition) at 10uM” value amounted to -4.99%.

As for `COc1ccc(OCC(=O)N2CCN(Cc3ccc4c(c3)OCO4)CC2)cc1`, the “hERG current change (%, negative = inhibition) at 10uM” value is recorded as -12.2%.

`Cc1cccc(NC(=O)CNC(=O)COc2ccc(-c3ccc(C#N)cc3)cc2)c1C`: the “hERG current change (%, negative = inhibition) at 10uM” value came to 4.86%.

`CCc1sc2nc(SCC(=O)Nc3cc(C)on3)n(-c3cccc(OC)c3)c(=O)c2c1C`: the “hERG current change (%, negative = inhibition) at 10uM” value is on record as 10.2%.

For the molecule `Cc1cc(C)c(OCCN(C)C)c(Cl)c1.O=C(O)C(=O)O`, the “hERG current change (%, negative = inhibition) at 10uM” value was -21.1%.

For the molecule `CCNC(=O)CSc1nnc(-c2ccc(OC)cc2)n1CC(C)C`, the “hERG current change (%, negative = inhibition) at 10uM” value is on record as -3.51%.

In the case of `COc1ccc(CCC(C)NCCc2ccccc2)cc1` (stereo not drawn), the “hERG current change (%, negative = inhibition) at 10uM” value is on record as -29.6%.

Turning to `O=C(Cc1ccc(S(=O)(=O)N2CCOCC2)s1)N1CCN(S(=O)(=O)c2cccc([N+](=O)[O-])c2)CC1`, the “hERG current change (%, negative = inhibition) at 10uM” value worked out at -27.1%.

As for `CN(C)c1nc(Nc2ccccc2)nc(N(C)C)n1`, the “hERG current change (%, negative = inhibition) at 10uM” value is listed as 8.3%.

Turning to `CC(C)[C@H](NC(=O)c1ccccc1)C(=O)OCC(=O)c1ccc2c(c1)NC(=O)CO2`, the “hERG current change (%, negative = inhibition) at 10uM” value is -26.3%.

Turning to `Cl.OC(COc1ccc2c(c1)OCO2)CN1CCN(c2ccc(F)cc2)CC1` (stereo not drawn), the “hERG current change (%, negative = inhibition) at 10uM” value is -66.1%.

For the molecule `Br.C=CCN1C(c2ccc(Br)cc2)=CS/C1=C(/C#N)c1nnc(N2CCOCC2)n1-c1ccccc1`, the “hERG current change (%, negative = inhibition) at 10uM” value came out at -13.4%.

Turning to `CCOC(=O)N1CCN(S(=O)(=O)c2c[nH]c(C(=O)OC)c2)CC1`, the “hERG current change (%, negative = inhibition) at 10uM” value is on record as 12%.

Take `Cc1cc2nc3n(c2cc1C)CC1CC(C(=O)NCc2ccco2)N(C)C31` (stereo not drawn): the “hERG current change (%, negative = inhibition) at 10uM” value is -29%.

As for `CCOC(=O)C1(O)CC(C)=NN1C(=O)c1cccc(Br)c1` (stereo not drawn), the “hERG current change (%, negative = inhibition) at 10uM” value is 25.9%.

For the molecule `O=C(c1csc2c1CCCC2)N1CCN(c2ccccc2)CC1`, the “hERG current change (%, negative = inhibition) at 10uM” value came out at -14.8%.

`Cc1ccc(-n2nnnc2SCC(=O)Nc2ccc(N3CCN(C)CC3)cc2)c(C)c1`: the “hERG current change (%, negative = inhibition) at 10uM” value is reported as -21%.

With `CCOC(=O)c1sc(NS(=O)(=O)c2cc(C)ccc2C)nc1C`, the “hERG current change (%, negative = inhibition) at 10uM” value came to 10.4%.

With `C=CCn1c(SCC(=O)O)nnc1-c1cccs1`, the “hERG current change (%, negative = inhibition) at 10uM” value is 0.617%.

Regarding `COc1cc(C(=O)OCCn2c(=O)c3c(ncn3CCN(C)C)n(C)c2=O)cc(OC)c1OC.Cl`, the “hERG current change (%, negative = inhibition) at 10uM” value is listed as -2.6%.

Consider `CCCCCOC(=O)Cc1c(O)c2ccccc2[nH]c1=O`, for which the “hERG current change (%, negative = inhibition) at 10uM” value is reported as 12.8%.

As to `O=C(/C=C/c1ccc(Cl)c(Cl)c1)N1CCOCC1`, the “hERG current change (%, negative = inhibition) at 10uM” value is reported as -1.3%.

`COc1ccc(OC)c(NS(=O)(=O)c2ccc(NC(=O)c3ccc(NS(C)(=O)=O)cc3)cc2)c1`: the “hERG current change (%, negative = inhibition) at 10uM” value amounted to 14.2%.

As to `Cc1cccc(CN2CCCC(C(=O)Nc3ccccc3Oc3cccnc3)C2)c1` (stereo not drawn), the “hERG current change (%, negative = inhibition) at 10uM” value amounted to -43.9%.

For the molecule `S=C(Nc1cccc(Cl)c1)N(CCCN1CCCC1)Cc1cccn1Cc1ccc(Cl)cc1`, the “hERG current change (%, negative = inhibition) at 10uM” value is recorded as -22.7%.

`O=C(NC1CC2CCCC(C1)N2C(=O)NCc1ccccc1)C1CC1` (stereo not drawn): the “hERG current change (%, negative = inhibition) at 10uM” value came to 4.22%.

With `CC(=O)CCc1ccc(OCCCCN2CCC(Cc3ccccc3)CC2)cc1.O=C(O)C(=O)O`, the “hERG current change (%, negative = inhibition) at 10uM” value is listed as -79.5%.

On to `Cc1ccc(Sc2ccc(NC(=O)CCl)cc2)c(C)c1`, for which the “hERG current change (%, negative = inhibition) at 10uM” value was 12.5%.

`CCCNC(=O)c1onc(CSc2ccc(F)cc2)c1C(=O)NCC1CC1`: the “hERG current change (%, negative = inhibition) at 10uM” value is -62.7%.

With `O=c1[nH]c(=O)n(Cc2ccco2)c(O)c1C=NC1CCN(Cc2ccccc2)CC1`, the “hERG current change (%, negative = inhibition) at 10uM” value is listed as -59.2%.

As to `O=C(Cc1ccc(F)cc1)N1CCC(CC2CC(c3ccc(Cl)cc3)=NO2)(C(=O)NCC2CCCCC2)CC1` (stereo not drawn), the “hERG current change (%, negative = inhibition) at 10uM” value is on record as -72.3%.

In the case of `CN(Cc1cccs1)C(=O)c1ccc(S(=O)(=O)N2CCCCC2)cc1`, the “hERG current change (%, negative = inhibition) at 10uM” value turned out to be -18.8%.

For the molecule `O=C(CCCN1CCC(n2c(=O)[nH]c3ccccc32)CC1)c1ccc(F)cc1`, the “hERG current change (%, negative = inhibition) at 10uM” value is reported as -73%.

With `COCc1ccc(C(=O)N2CCCC(C(=O)c3ccc(SC)cc3)C2)o1` (stereo not drawn), the “hERG current change (%, negative = inhibition) at 10uM” value worked out at -41.6%.
